Measured values: ChEMBL document CHEMBL1961873, “Compounds: GSK PKIS; Assays: Nanosyn kinase panel” (2012)

Experiments:
[1] = target: MAP/microtubule affinity-regulating kinase 3 (Homo sapiens) (UniProt P27448); details: at 1 µM;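 also: reported values are averaged percent inhibition of MARK3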
[2] = target: T1, MAP/microtubule affinity-regulating kinase 4 (Homo sapiens) (UniProt Q96L34); details: at 0.1 µM
T1 sequence (whole entry): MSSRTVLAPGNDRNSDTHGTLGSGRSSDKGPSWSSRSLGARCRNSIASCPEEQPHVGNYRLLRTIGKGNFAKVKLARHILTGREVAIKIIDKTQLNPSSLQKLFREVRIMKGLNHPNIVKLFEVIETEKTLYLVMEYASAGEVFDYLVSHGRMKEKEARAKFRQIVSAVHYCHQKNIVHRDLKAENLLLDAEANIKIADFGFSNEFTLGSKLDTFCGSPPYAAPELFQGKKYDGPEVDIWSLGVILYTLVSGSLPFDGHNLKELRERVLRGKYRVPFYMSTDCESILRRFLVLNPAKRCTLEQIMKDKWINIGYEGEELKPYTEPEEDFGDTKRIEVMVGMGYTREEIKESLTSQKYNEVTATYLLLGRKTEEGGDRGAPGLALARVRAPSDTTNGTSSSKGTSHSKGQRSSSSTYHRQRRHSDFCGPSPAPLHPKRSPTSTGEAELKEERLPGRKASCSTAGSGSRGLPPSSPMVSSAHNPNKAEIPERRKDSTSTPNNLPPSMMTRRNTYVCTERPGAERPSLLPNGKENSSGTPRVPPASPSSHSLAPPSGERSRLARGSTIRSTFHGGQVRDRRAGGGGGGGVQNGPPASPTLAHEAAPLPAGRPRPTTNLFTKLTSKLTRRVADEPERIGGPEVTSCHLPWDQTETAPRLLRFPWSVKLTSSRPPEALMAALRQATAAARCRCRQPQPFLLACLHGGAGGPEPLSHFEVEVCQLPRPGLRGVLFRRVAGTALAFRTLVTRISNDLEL

[3] = target: T1, MAP/microtubule affinity-regulating kinase 4 (Homo sapiens); details: at 1 µM
[4] = target: Maternal embryonic leucine zipper kinase (Homo sapiens) (UniProt Q14680); details: at 0.1 µM
[5] = target: Maternal embryonic leucine zipper kinase (Homo sapiens) (UniProt Q14680); details: at 1 µM
[6] = target: MAP kinase-interacting serine/threonine-protein kinase 1 (Homo sapiens) (UniProt Q9BUB5); details: at 0.1 µM
[7] = target: MAP kinase-interacting serine/threonine-protein kinase 1 (Homo sapiens) (UniProt Q9BUB5); details: at 1 µM
[8] = target: MAP kinase-interacting serine/threonine-protein kinase 2 (Homo sapiens) (UniProt Q9HBH9); details: at 0.1 µM
[9] = target: MAP kinase-interacting serine/threonine-protein kinase 2 (Homo sapiens) (UniProt Q9HBH9); details: at 1 µM
[10] = target: Serine/threonine-protein kinase MARK2 (Homo sapiens) (UniProt Q7KZI7); details: at 0.1 µM
[11] = target: Serine/threonine-protein kinase MARK2 (Homo sapiens) (UniProt Q7KZI7); details: at 1 µM
[12] = target: PAS domain-containing serine/threonine-protein kinase (Homo sapiens) (UniProt Q96RG2); details: at 0.1 µM
[13] = target: PAS domain-containing serine/threonine-protein kinase (Homo sapiens) (UniProt Q96RG2); details: at 1 µM
[14] = target: Phosphorylase b kinase gamma catalytic chain, skeletal muscle/heart isoform (Homo sapiens) (UniProt Q16816); details: at 0.1 µM
[15] = target: Phosphorylase b kinase gamma catalytic chain, skeletal muscle/heart isoform (Homo sapiens) (UniProt Q16816); details: at 1 µM
[16] = target: T2, Phosphorylase b kinase gamma catalytic chain, liver/testis isoform (Homo sapiens) (UniProt P15735); details: at 0.1 µM
T2 sequence (whole entry): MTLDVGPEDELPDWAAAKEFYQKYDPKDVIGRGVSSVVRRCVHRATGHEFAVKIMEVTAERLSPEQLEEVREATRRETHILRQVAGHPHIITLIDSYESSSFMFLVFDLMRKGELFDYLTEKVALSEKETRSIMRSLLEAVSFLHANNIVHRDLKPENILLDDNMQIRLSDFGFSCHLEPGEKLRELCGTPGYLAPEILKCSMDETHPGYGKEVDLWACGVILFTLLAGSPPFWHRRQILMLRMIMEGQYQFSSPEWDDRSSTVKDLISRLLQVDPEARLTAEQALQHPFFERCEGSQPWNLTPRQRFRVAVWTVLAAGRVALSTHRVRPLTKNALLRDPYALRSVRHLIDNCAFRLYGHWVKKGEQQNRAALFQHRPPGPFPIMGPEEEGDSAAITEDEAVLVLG

[17] = target: T2, Phosphorylase b kinase gamma catalytic chain, liver/testis isoform (Homo sapiens); details: at 1 µM
[18] = target: Serine/threonine-protein kinase pim-1 (Homo sapiens) (UniProt P11309); details: at 0.1 µM
[19] = target: Serine/threonine-protein kinase pim-1 (Homo sapiens) (UniProt P11309); details: at 1 µM
[20] = target: Serine/threonine-protein kinase pim-2 (Homo sapiens) (UniProt Q9P1W9); details: at 0.1 µM;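 also: reported value is the mean percent inhibition of PIM2, measured in the GSK PKIS kinase inhibitor set screen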
Serine/threonine-protein kinase pim-2 (Homo sapiens), sequence (Q9P1W9 whole entry, looked up): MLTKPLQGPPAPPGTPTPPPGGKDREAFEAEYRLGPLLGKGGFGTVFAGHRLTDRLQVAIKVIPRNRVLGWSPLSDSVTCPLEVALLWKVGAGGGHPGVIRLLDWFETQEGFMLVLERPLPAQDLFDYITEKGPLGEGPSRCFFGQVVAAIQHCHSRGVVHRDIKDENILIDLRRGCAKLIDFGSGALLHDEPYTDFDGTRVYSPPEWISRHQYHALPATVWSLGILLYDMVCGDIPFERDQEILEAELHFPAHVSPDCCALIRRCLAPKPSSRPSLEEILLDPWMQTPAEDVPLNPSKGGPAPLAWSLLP

Serine/threonine-protein kinase pim-1 (Homo sapiens), sequence (P11309 whole entry, looked up): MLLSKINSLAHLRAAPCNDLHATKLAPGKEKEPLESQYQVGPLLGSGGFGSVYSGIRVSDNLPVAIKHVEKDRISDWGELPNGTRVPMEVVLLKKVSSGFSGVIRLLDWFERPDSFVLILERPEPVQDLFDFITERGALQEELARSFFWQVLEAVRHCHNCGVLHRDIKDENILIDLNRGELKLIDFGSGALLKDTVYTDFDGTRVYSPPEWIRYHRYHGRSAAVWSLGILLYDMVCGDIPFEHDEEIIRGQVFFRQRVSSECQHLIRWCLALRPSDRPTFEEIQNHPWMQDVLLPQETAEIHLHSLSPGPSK
Serine/threonine-protein kinase MARK2 (Homo sapiens), sequence (Q7KZI7 whole entry, the tested form may be a part): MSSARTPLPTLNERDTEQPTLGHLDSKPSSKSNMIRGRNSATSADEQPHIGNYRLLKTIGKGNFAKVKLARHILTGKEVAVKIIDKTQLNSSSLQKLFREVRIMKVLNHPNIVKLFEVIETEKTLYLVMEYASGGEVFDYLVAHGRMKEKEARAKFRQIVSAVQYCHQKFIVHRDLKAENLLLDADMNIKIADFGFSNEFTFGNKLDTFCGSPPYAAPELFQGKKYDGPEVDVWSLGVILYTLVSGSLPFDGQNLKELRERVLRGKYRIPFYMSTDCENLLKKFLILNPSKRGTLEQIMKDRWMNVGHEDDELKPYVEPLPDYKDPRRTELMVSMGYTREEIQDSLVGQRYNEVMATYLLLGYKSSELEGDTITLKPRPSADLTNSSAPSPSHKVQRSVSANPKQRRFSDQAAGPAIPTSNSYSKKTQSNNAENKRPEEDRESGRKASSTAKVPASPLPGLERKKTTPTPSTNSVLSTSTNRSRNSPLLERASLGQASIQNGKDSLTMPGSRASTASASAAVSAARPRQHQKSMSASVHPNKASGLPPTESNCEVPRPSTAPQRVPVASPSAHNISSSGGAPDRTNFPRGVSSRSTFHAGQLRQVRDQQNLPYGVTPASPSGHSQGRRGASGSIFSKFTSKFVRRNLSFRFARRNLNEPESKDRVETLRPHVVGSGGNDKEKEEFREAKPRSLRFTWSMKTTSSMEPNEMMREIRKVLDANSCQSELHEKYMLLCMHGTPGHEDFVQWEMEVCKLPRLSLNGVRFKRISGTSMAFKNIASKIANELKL
Maternal embryonic leucine zipper kinase (Homo sapiens), sequence (Q14680 whole entry, looked up): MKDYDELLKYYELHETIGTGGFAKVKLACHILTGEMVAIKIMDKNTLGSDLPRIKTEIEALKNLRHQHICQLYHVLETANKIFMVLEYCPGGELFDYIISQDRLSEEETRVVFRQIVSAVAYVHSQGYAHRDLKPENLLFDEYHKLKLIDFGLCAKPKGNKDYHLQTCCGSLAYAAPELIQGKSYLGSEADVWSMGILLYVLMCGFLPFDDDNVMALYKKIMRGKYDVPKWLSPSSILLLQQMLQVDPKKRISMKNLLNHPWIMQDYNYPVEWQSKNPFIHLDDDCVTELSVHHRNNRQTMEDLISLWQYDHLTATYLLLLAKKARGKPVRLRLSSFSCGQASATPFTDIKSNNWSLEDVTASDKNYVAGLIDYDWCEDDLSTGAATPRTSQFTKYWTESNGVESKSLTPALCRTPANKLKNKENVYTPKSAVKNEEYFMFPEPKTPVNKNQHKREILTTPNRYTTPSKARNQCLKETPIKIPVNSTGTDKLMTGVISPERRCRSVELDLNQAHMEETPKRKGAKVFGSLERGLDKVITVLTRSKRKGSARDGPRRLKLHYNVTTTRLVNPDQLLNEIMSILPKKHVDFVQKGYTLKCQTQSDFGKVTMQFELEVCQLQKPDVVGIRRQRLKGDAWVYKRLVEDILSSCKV
PAS domain-containing serine/threonine-protein kinase (Homo sapiens), sequence (Q96RG2 whole entry, the tested form may be a part, canonical isoform): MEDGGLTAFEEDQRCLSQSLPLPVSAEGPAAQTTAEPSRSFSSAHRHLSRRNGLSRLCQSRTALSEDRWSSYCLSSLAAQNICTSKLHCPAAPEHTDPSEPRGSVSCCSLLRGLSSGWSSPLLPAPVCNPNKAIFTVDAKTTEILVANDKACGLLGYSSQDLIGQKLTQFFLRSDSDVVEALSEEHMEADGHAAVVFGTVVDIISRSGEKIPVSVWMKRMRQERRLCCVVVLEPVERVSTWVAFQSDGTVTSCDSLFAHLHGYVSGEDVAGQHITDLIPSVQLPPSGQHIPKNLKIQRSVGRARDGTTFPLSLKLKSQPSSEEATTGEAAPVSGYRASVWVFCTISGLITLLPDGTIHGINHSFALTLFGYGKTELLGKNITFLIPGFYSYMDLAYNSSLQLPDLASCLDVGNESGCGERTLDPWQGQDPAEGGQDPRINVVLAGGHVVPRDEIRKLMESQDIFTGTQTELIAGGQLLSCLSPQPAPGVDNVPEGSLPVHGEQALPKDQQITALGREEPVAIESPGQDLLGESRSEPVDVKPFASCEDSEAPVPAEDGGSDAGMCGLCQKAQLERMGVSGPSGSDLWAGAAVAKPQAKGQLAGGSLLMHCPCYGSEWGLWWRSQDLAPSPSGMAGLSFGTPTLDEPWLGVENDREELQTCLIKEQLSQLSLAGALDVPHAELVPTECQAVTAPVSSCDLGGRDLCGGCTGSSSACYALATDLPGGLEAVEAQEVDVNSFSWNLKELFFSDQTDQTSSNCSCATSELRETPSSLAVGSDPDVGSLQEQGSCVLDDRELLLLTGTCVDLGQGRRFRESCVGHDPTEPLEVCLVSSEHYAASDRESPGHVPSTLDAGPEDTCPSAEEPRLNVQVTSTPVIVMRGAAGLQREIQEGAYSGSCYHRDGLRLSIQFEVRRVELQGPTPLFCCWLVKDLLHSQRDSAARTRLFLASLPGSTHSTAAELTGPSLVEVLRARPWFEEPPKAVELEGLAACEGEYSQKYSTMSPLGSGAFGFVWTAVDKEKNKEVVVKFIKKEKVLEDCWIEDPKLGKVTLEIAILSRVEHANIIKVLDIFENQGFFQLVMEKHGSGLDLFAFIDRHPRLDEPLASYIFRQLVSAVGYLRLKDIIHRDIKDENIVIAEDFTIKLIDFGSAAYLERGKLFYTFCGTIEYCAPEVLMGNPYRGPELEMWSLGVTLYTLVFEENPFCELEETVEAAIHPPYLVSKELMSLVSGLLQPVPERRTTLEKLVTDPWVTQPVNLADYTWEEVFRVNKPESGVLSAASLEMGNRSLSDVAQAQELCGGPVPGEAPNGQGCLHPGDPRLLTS
MAP/microtubule affinity-regulating kinase 3 (Homo sapiens), sequence (P27448 whole entry, looked up): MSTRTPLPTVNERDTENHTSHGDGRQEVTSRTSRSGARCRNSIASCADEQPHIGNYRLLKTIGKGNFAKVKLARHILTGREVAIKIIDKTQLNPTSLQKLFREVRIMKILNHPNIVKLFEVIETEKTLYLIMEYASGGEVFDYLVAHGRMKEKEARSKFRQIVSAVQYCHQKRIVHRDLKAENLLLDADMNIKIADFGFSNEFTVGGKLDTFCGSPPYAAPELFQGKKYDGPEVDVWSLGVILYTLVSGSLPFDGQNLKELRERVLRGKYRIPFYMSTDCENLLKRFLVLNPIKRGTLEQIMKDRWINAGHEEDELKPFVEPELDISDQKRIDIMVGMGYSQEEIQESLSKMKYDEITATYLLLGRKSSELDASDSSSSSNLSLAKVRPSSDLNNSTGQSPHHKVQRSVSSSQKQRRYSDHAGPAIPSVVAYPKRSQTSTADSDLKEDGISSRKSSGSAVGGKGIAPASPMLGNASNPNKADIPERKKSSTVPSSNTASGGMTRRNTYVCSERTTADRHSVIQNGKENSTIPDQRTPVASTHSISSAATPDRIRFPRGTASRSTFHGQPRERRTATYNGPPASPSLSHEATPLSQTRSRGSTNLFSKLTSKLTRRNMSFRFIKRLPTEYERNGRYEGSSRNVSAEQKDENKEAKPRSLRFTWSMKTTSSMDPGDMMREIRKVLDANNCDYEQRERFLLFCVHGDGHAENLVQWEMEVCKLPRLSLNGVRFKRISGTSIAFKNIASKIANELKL
MAP kinase-interacting serine/threonine-protein kinase 1 (Homo sapiens), sequence (Q9BUB5 whole entry, looked up): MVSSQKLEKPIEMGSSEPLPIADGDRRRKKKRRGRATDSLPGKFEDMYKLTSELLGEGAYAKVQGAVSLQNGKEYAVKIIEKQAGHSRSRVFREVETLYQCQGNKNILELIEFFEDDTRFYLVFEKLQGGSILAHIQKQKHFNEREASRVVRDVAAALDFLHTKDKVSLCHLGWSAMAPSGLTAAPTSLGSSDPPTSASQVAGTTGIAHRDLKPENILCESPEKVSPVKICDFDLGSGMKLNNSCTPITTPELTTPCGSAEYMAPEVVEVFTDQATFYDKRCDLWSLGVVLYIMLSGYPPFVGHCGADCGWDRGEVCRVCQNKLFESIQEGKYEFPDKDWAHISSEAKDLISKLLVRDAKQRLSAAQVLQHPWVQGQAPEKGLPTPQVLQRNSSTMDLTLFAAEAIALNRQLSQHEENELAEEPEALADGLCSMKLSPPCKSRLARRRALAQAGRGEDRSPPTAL
Phosphorylase b kinase gamma catalytic chain, skeletal muscle/heart isoform (Homo sapiens), sequence (Q16816 whole entry, looked up, canonical isoform): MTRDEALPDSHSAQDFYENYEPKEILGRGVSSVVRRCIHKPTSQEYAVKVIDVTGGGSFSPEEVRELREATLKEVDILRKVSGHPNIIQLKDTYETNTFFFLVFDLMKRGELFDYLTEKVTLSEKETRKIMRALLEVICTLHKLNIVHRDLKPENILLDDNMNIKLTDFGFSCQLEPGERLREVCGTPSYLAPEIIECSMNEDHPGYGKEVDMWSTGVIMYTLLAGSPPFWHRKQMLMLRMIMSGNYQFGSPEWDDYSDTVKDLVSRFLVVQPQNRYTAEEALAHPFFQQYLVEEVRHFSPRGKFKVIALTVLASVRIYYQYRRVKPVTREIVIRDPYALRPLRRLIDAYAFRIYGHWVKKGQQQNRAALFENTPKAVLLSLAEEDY

| SMILES | inhibition [1] | inhibition [2] | inhibition [3] | inhibition [4] | inhibition [5] | inhibition [6] | inhibition [7] | inhibition [8] | inhibition [9] | inhibition [10] | inhibition [11] | inhibition [12] | inhibition [13] | inhibition [14] | inhibition [15] | inhibition [16] | inhibition [17] | inhibition [18] | inhibition [19] | inhibition [20] |
| --- | --- | --- | --- | --- | --- | --- | --- | --- | --- | --- | --- | --- | --- | --- | --- | --- | --- | --- | --- | --- |
| COc1cc2ncn(-c3cc(OCc4ccccc4Cl)c(C(N)=O)s3)c2cc1OC | 9.99% | 1.66% | 9.04% | 2.05% | 8.87% | 0.61% | 7.42% | 1.58% | 7.9% | 0.69% | 6.01% | -0.4% | -0.88% | 3.72% | 5.84% | -0.8% | 1.21% | 0.77% | 2.71% | 1.11% |
| COc1ccccc1Nc1ncc(-c2ccccc2)o1 | 4.87% | 2.98% | 4.33% | 4.62% | 8.09% | 4.22% | 5.88% | 1.93% | 7.25% | 0.41% | 3.48% | -0.06% | 1.05% | 8.92% | 13.1% | 5.65% | 5.8% | 0.63% | 1.55% | 0.78% |
| CS(=O)(=O)CCNCc1ccc(-c2ccc3ncnc(Nc4ccc(OCc5ccccc5)c(Cl)c4)c3c2)o1 | 1.81% | 0.94% | 1.91% | 2.31% | 3.16% | 2.34% | 6.26% | 1.96% | 9.71% | 0.91% | 3.76% | 0.71% | 0.11% | 1.63% | 6.13% | -1.65% | -2.44% | 0.36% | 1.78% | -0.34% |
| COc1cc(C)c(NC(=O)CN(C)C)cc1Nc1nc(Nc2cccc(F)c2C(N)=O)c2cc[nH]c2n1 | 0.73% | -0.67% | 0.75% | 2.85% | 18.1% | 1.46% | 0.39% | 0.92% | 1.25% | -2% | -0.1% | -0.35% | -3.17% | 8.46% | 43.5% | 4.74% | 8.82% | 8.2% | 43.2% | 0.16% |
| CCn1c(-c2nonc2N)nc2ccncc21 | 1.4% | 1.33% | 2.78% | -0.81% | 2.39% | 1.17% | 3.2% | 0.41% | 3.51% | -1.74% | 1.6% | 0.79% | 0.01% | 1.54% | 2.74% | 2.66% | -0.15% | -0.28% | -0.66% | 0.35% |
| CC1=C(C(=O)Nc2ccc3[nH]ncc3c2)C(c2ccc(F)cc2)NC(=O)N1 (stereo not drawn) | 8.67% | 0.77% | 4.62% | 2.13% | 6.05% | 2.34% | 46.2% | 3.85% | 65.3% | -0.93% | 3.63% | -0.71% | -0.21% | 4.98% | 4.43% | 0.63% | 2.08% | 0.13% | -0.04% | -0.16% |
| O=C(Nc1n[nH]c2nc(-c3ccco3)c(Br)cc12)C1CC1 | -5.02% | 1.46% | 2.43% | 2.96% | 7.3% | 3.3% | 13.9% | 1.26% | 1.34% | -0.08% | 2.09% | 0.09% | -1.87% | 1.65% | 2.36% | 4.24% | 1.34% | -0.5% | 0.54% | -0.2% |
| NS(=O)(=O)c1cccc(-c2ccc3c(NC(=O)C4CC4)n[nH]c3c2)c1 | 3.86% | 1.62% | 6.55% | 0.79% | 3.48% | -0.26% | 7.26% | -1.27% | 1.02% | 0.51% | 4.42% | -1.09% | -1.37% | 2.99% | 2.11% | -4.36% | -2.76% | -0.14% | 1.01% | 0.46% |
| COc1cc2c(cc1Nc1nc(N3CCc4ccccc43)c3cc[nH]c3n1)N(C(=O)CN(C)C)CC2 | 6.25% | 0.37% | 1.93% | 1.9% | 2.27% | 1.09% | 5.08% | 0.08% | 7.67% | 1.14% | 0.39% | 1.45% | -0.16% |  | 3.14% | 3.23% | 0.08% | 0.66% | -0.15% | -0.35% |
| COC(=O)Nc1nc2cc(Oc3ccc(NC(=O)Nc4cccc(C(=O)O)c4)cc3)ccc2[nH]1 | 3.98% | -0.3% | 1.97% | -0.21% | 0.37% | -0.48% | 8.3% | 0.28% | 3.85% | -2.31% | 0.87% | 0.9% | 1.66% | -0.77% | 11.2% | 1.36% | 4.11% | -0.3% | 0.62% | -4.42% |
| NC(=O)c1cccc(Nc2nccc(Nc3cccc4[nH]ncc34)n2)c1 | 11.9% | 1.34% | 11.8% | -1.78% | 8.97% | 0.69% | 25.3% | 0.64% | 23.7% | 0.92% | 10.3% | 0.03% | 1.81% | 0.63% | 12.6% | -5.45% | -1.62% | 0.6% | 1.43% | 0.4% |
| Cc1cccc(-c2n[nH]cc2-c2ccc3ncccc3n2)n1 | 0.24% | -0.19% | -0.68% | 1.01% | 4.06% | 0.44% | 2.25% | 0.2% | 3.14% | -0.96% | -0.03% | -0.24% | 1.18% | 1.19% | 2.02% | -0.65% | -0.32% | -0.24% | 0.02% | 0.22% |
| COc1ccc2cc(-c3c(-c4ccncc4)nc(-c4ccc([S+](C)[O-])cc4)n3C)ccc2c1 (stereo not drawn) | 0.76% | 1.4% | 1.07% | 2.76% | 6.5% | 2.19% | 3.02% | 0.53% | 0.5% | 0.3% | 2.02% | 0.01% | -1.68% | 2.27% |  | 4.08% | 1.1% | -0.22% | 0.54% | -0.02% |
| CCn1c(-c2nonc2N)nc2c(C#CC(C)(C)O)nc(OC[C@@H](N)c3ccccc3)cc21 | 28.1% | 1.28% | 16.9% | 0.84% | 27.5% | -0.06% | 4.44% | 0.08% | 3.19% | 1.17% | 13.6% | 0.65% | 16% | 0.84% | 4.71% | -2.07% | -2.54% | 1.15% | 3.59% | 0.23% |
